Screens deposited in PubChem by National Center for Advancing Translational Sciences (NCATS).
HepG2 tox: qHTS for Inhibitors of TGF-b: Cytotox Counterscreen | Potency, µM (doses to about 46.1 µM), for the others: at the highest dose activity change, negative = cytotoxicity, usual class: cytotoxic | 410,000 tested, 0.76% active | HepG2 CAGA-GFP viability, ATP luminescence, 18 h
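CellTiter-Glo luminescence gave cytotoxicity after 18 hours at 37 degrees C. The cells were HepG2 CAGA-GFP in 1% FBS DMEM, stimulated with 500 pg/mL TGF-beta after compound addition. %Activity was normalised to no-cell wells (complete cell-killing) and DMSO (no toxicity), and curves were fitted and classified.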
HT1080-NT tox: qHTS for induction of synthetic lethality in tumor cells producing 2HG: qHTS for the HT-1080-NT fibrosarcoma cell line; HT-1080-NT fibrosarcoma viability, CellTiter-Glo ATP luminescence, 48 h; Potency, µM (series often up to 46.1 µM), without a hit: at the highest dose activity, negative = less viability, usual class: cytotoxic; 360,000 tested, 1.6% active; AID 686970, 2013;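 note: NT is the 2HG producing partner of a matched IDH1 knockdown line; 0% = DMSO-treated cells and -100% = media-only wells without cells; nearly all actives have a fitted effect of over 55% in size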
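A 48-hour cytotoxicity screen used HT-1080-NT cells plated 2 hours before compound delivery. ATP-based CellTiter-Glo luminescence measured viability, normalized to DMSO and no-cell controls.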
TDP1 cell CPT: qHTS for Inhibitors of human tyrosyl-DNA phosphodiesterase 1 (TDP1): qHTS in cells in presence of CPT | Potency, µM (titrated, usually from 46.2 µM), for inactives: top-dose activity change, negative = growth inhibition, usual class: inhibitors | chicken DT40 Tdp1-/-;hTDP1 cells + 20 nM CPT, ATP luminescence, 48 h | 420,000 tested, 12% active; note: % is set by controls: 0 for no effect and ±100 for the full control effect; nearly all actives have a fitted effect of over 55% in size
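Cell growth measured by CellTiter-Glo luminescence after a minimum 48 h, 37 C compound exposure with 20 nM CPT in Tdp1-knockout DT40 cells stably expressing hTDP1, seeded 400/well; qHTS titration format.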
TGFb inhibitor: qHTS for Inhibitors of TGF-b | HepG2 CAGA-GFP TGF-b/SMAD3 reporter, GFP fluorescence, 18 h; TGF-beta stimulated, 500 pg/mL final | 410,000 tested, 1.2% active | Potency, µM (series often up to 46.1 µM), for inactives: at the highest dose activity, negative = inhibition, hits mostly inhibitors; note: % is set by controls: 0 for no effect and ±100 for the full control effect; nearly all actives have a fitted effect of over 65% in size
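HEPG2 CAGA-GFP reporter cells (1000/well, DMEM with 1% FBS) received compounds, then recombinant TGF-beta at 500 pg/mL final for 18 hours at 37 degrees C. Per-cell GFP summed per well was normalised to unstimulated and stimulated DMSO controls before curve fitting.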
HT1080 IDH1KD tx: qHTS for induction of synthetic lethality in tumor cells producing 2HG: qHTS for the HT-1080-IDH1KD cell line; HT-1080 IDH1 knockdown viability, ATP luminescence, 48 h; Potency, µM (titrated, usually from 46.1 µM), without a hit: top-dose activity, negative = toxicity, most hits filed as cytotoxic; 360,000 tested, 2% active; AID 686971, 2013;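 note: 0% = DMSO wells and -100% = cell-free medium wells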
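IDH1KD HT-1080 cells, 750/well, RPMI + 5% FBS; compound pinned after 2 h settling; 48 h, 37 °C; CellTiter-Glo luminescence; % activity normalised to DMSO and no-cell wells; curves fitted, classed by r2 and efficacy.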
TDP1 cell noCPT: qHTS for Inhibitors of human tyrosyl-DNA phosphodiesterase 1 (TDP1): qHTS in cells in absence of CPT; DT40 Tdp1-/- hTDP1 cells, no CPT, ATP luminescence, 48 h; Potency, µM (highest dose often 46.2 µM), for the others: top-dose activity change, negative = growth inhibition, actives largely listed as inhibitors; 420,000 tested, 15% active; AID 686978, 2013; note: % is set by controls: 0 for no effect and ±100 for the full control effect; nearly all actives have a fitted effect of over 55% in size
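Camptothecin absent (DMSO only). Human TDP1-complemented DT40 knockout cells, 400 cells/well, 37 °C for minimum 48 hr; ATP measured via CellTiter-Glo, 30 min dark incubation, luminescence.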
An asterisk follows results filed as active. Hits are enriched below; roughly 17% of the tested compounds scored in any of these assays. Calls come from the whole dose curve; as a rule, active = well fitted curve in the direction sought with a large enough effect; inconclusive = small, poorly fitted or top-dose-only effect, or another doubt; inactive = no such curve, though single readings can be large; an effect the other way counts as inactive or inconclusive. Potency is the fitted concentration of half-maximal effect.

For CCOc1ccccc1NC(=O)Cn1c(=O)oc2cc(Cl)ccc21 the results were HepG2 tox -3%, HT1080-NT tox -2%, TDP1 cell CPT -18%, TGFb inhibitor -7%, HT1080 IDH1KD tx 1% and TDP1 cell noCPT 4.6µM*.
Screening COc1cc(Cl)c(C)cc1NC(=O)c1ccccc1NC(=O)CN1CCN(c2ccccn2)CC1 returned HepG2 tox -6%, HT1080-NT tox inconclusive, TDP1 cell CPT 18µM*, TGFb inhibitor 19%, HT1080 IDH1KD tx -19% and TDP1 cell noCPT 26µM*.
`c1ccc(-c2nc3ccccn3c2NCc2ccc3c(c2)OCO3)cc1` gave HepG2 tox -25%, HT1080-NT tox 0%, TDP1 cell CPT -15%, TGFb inhibitor -1%, HT1080 IDH1KD tx 3% and TDP1 cell noCPT -29%.
Screening Cc1ccc2cccc(NC(=S)NC(=O)c3ccn(C)n3)c2n1 returned HepG2 tox -29%, HT1080-NT tox 7.9µM*, TDP1 cell CPT inconclusive, TGFb inhibitor -27%, HT1080 IDH1KD tx 7.9µM* and TDP1 cell noCPT inconclusive.
CS(=O)(=O)Nc1cccc2cccnc12 was read as HepG2 tox -29%, HT1080-NT tox -8%, TDP1 cell CPT 4.6µM*, TGFb inhibitor inconclusive, HT1080 IDH1KD tx 4% and TDP1 cell noCPT 4.6µM*.
`O=C(NCc1cc(C(F)(F)F)cc(C(F)(F)F)c1)C12CN(Cc3ccccc3)CC1C(c1cccc([N+](=O)[O-])c1)=NO2` (stereo unspecified) gave HepG2 tox -32%, HT1080-NT tox 1%, TDP1 cell CPT -15%, TGFb inhibitor -9%, HT1080 IDH1KD tx 6% and TDP1 cell noCPT -15%.
CC(C)(C)n1ncc2c(=O)n(Cc3ccccc3)cnc21 was read as HepG2 tox -19% and TGFb inhibitor -15%.
`COc1ccccc1NNC(=O)C(O)(c1ccccc1OC)c1ccccc1OC` gave HepG2 tox -13%, HT1080-NT tox 15%, TDP1 cell CPT 18µM*, TGFb inhibitor -4%, HT1080 IDH1KD tx 25% and TDP1 cell noCPT 23µM*.
For COc1ccc(C(=O)CCN2CCC(C)CC2)cc1 the results were HepG2 tox -44%, HT1080-NT tox inconclusive, TDP1 cell CPT 13µM*, TGFb inhibitor inconclusive, HT1080 IDH1KD tx inconclusive and TDP1 cell noCPT 12µM*.
`COC(=O)CC1C(=O)NCCN1C(=O)c1cc(OC)c(OC)cc1OC` (stereo unspecified) gave HepG2 tox -7%, HT1080-NT tox 12%, TDP1 cell CPT -2%, TGFb inhibitor -6%, HT1080 IDH1KD tx 0% and TDP1 cell noCPT -15%.
`Cc1cnc(SCc2ccccn2)nc1C1CCCN(C(=O)c2ccc3c(c2)OCO3)C1` (stereo unspecified) gave TDP1 cell CPT 21µM* and TDP1 cell noCPT inconclusive.
For Cc1cccc(NC(=O)C2CC(O)CN2C(=O)Oc2ccccc2)c1 (stereo unspecified) the results were HepG2 tox -1%, HT1080-NT tox 15%, TDP1 cell CPT 15%, TGFb inhibitor inconclusive, HT1080 IDH1KD tx 11% and TDP1 cell noCPT -15%.
